Test results: PMC7862700, “An all-to-all approach to the identification of sequence-specific readers for epigenetic DNA modifications on cytosine”

Experiments:
Assay in all cases: DAPPL (digital affinity profiling via proximity ligation, sequencing); 10 mM Tris-HCl pH 7.5, 50 mM NaCl, 1 mM DTT, 4% glycerol, room temperature, 30 min; GST-TFs on glutathione beads, 16-mer random dsDNA library, 0.1% formaldehyde crosslink after washing; high values mean tight binding
Settings in all cases: protein: recombinant; tags: N-terminal GST; dsDNA, one strand shown
FLI1 = target: T1, FLI1 (Homo sapiens, UniProt Q01543 1-452)
T1 sequence: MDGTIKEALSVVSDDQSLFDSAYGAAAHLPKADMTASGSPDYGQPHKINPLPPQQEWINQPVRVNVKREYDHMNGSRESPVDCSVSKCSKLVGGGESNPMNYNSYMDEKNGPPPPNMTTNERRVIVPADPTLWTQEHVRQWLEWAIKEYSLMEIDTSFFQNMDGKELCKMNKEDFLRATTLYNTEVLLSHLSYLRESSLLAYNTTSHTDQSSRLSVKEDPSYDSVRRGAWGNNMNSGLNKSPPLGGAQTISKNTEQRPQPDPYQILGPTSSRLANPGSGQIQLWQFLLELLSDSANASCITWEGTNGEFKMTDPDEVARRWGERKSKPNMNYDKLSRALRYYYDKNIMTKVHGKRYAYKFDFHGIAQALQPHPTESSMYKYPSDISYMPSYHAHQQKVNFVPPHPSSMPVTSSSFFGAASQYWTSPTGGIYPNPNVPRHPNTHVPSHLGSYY
Summary of the method: (§1)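 Pools were built from human transcription factors expressed in yeast as GST fusions, captured on glutathione beads and DNA-barcoded, along with a tag-only sample. Incubation with 200 nmole of a 16-mer random double-stranded DNA library lasted 30 min at room temperature in Tris/NaCl/DTT/glycerol buffer, and was followed by washing, 0.1% formaldehyde crosslinking, proximity ligation, PCR amplification and Illumina NextSeq500 sequencing. Binding signal is the quotient of each hexamer's read frequency for a factor and its frequency for the tag-only sample.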

ELK1 = target: T2, ELK1 (Homo sapiens, UniProt P19419 1-428)
T2 sequence: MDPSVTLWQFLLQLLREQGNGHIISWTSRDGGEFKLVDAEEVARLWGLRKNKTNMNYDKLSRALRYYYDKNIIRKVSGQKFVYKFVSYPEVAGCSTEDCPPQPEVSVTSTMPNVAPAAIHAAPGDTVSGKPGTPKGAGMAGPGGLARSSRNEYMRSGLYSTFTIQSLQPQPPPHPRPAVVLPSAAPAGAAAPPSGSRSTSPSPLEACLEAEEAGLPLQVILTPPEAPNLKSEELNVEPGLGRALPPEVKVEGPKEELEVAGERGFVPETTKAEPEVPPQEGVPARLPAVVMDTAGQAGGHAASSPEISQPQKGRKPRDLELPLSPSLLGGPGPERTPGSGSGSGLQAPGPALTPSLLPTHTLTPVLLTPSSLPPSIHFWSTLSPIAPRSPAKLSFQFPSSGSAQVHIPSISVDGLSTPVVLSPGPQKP
Summary of the method: as §1

GABPA = target: T3, GABPA (Homo sapiens, UniProt Q06546 1-454)
T3 sequence: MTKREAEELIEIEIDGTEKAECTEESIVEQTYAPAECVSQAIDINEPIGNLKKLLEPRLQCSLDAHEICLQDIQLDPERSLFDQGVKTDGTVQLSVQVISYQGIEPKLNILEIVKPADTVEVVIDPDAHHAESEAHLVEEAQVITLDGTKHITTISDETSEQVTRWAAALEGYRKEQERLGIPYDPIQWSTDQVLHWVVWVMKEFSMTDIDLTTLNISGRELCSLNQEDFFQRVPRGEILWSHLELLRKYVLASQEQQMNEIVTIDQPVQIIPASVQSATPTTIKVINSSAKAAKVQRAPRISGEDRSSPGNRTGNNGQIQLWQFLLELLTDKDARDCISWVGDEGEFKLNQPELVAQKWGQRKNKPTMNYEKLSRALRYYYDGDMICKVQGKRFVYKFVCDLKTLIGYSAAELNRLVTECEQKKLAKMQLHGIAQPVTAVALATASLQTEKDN
Summary of the method: as §1

ERG = target: T4, ERG (Homo sapiens, UniProt P11308 1-479)
T4 sequence: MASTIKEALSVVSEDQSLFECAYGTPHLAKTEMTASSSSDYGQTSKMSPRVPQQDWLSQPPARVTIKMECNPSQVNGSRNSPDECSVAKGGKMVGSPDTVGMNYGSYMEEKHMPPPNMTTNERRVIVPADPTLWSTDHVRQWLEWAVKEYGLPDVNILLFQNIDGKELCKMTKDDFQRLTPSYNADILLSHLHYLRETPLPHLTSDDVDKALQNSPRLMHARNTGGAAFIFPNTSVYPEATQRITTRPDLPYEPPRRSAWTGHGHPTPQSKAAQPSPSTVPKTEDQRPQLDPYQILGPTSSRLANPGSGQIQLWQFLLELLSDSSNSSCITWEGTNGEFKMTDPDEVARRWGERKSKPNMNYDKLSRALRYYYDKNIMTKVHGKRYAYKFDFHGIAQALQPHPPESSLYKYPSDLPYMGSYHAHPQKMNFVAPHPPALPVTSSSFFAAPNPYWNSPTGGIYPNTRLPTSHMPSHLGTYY
Summary of the method: as §1

ELF1 = ELF1 (Homo sapiens, UniProt P32519 1-619)
Summary of the method: as §1

EHF = target: T5, EHF (Homo sapiens, UniProt Q9NZC4 1-300)
T5 sequence: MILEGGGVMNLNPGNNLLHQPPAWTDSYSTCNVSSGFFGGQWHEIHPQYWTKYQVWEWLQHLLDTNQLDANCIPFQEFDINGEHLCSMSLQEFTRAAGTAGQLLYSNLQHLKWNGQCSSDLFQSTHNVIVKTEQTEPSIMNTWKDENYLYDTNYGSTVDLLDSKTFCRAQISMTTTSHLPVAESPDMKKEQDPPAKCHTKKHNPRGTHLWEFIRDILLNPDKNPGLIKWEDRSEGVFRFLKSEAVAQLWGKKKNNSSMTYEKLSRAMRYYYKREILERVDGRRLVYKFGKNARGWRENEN
Summary of the method: as §1

SPI1 = SPI1 (Homo sapiens, UniProt P17947 1-270)
Summary of the method: as §1

SPIB = SPIB (Homo sapiens, UniProt Q01892 1-262)
Summary of the method: as §1

ELK3 = target: T6, ELK3 (Homo sapiens, UniProt P41970 1-407)
T6 sequence: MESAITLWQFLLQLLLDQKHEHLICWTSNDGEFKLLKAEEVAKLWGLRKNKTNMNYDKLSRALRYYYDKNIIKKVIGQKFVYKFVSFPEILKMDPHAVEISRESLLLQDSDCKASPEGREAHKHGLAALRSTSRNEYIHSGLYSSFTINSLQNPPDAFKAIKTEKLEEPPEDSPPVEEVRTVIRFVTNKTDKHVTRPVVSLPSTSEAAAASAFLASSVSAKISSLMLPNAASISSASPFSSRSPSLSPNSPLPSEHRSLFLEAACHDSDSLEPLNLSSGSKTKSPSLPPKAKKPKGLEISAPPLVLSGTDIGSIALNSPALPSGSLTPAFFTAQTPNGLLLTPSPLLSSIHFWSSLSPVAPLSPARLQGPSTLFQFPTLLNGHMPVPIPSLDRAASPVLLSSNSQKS
Summary of the method: as §1

FEV = target: T7, FEV (Homo sapiens, UniProt Q99581 1-238)
T7 sequence: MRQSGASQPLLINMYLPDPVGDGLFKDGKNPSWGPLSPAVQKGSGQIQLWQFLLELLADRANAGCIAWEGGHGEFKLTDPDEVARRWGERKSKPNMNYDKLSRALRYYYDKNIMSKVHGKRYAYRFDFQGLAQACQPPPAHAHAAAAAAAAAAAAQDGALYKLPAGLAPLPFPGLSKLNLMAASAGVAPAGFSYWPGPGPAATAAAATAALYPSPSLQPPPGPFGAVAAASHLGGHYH
Summary of the method: as §1

ETV5 = ETV5 (Homo sapiens, UniProt P41161 1-510)
Summary of the method: as §1

SPIC = target: T8, SPIC (Homo sapiens, UniProt Q8N5J4 1-248)
T8 sequence: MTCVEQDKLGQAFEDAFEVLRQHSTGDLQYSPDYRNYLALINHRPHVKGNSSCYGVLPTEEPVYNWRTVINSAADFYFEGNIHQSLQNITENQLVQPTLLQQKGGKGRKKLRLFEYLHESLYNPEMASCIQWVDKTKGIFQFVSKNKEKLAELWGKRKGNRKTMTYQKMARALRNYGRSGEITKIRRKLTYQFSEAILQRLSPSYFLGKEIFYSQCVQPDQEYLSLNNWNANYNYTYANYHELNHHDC
Summary of the method: as §1

ELF4 = ELF4 (Homo sapiens, UniProt Q99607 1-663)
Summary of the method: as §1

ELK4 = target: T9, ELK4 (Homo sapiens, UniProt P28324-2 1-405)
T9 sequence: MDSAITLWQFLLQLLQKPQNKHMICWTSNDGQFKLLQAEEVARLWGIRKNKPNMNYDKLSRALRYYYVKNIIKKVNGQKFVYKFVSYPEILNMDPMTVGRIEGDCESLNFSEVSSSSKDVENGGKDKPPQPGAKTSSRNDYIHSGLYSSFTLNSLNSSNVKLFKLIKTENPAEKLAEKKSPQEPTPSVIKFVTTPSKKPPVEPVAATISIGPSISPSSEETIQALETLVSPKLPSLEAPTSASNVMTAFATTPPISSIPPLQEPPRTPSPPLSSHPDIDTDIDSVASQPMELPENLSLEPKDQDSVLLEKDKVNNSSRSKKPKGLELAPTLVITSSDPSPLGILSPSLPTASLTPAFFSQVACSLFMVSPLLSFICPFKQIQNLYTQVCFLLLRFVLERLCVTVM
Summary of the method: as §1

ETV2 = target: T10, ETV2 (Homo sapiens, UniProt O00321 1-342)
T10 sequence: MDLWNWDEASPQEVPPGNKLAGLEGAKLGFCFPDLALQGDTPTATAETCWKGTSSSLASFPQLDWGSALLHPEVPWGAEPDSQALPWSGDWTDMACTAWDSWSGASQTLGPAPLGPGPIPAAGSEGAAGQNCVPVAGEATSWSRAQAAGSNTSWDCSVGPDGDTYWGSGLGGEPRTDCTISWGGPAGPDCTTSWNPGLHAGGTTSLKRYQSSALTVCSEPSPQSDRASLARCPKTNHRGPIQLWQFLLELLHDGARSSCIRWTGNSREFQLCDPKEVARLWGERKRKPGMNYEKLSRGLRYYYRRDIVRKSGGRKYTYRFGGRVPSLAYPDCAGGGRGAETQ
Summary of the method: as §1

ELF3 = target: T11, ELF3 (Homo sapiens, UniProt P78545 1-371)
T11 sequence: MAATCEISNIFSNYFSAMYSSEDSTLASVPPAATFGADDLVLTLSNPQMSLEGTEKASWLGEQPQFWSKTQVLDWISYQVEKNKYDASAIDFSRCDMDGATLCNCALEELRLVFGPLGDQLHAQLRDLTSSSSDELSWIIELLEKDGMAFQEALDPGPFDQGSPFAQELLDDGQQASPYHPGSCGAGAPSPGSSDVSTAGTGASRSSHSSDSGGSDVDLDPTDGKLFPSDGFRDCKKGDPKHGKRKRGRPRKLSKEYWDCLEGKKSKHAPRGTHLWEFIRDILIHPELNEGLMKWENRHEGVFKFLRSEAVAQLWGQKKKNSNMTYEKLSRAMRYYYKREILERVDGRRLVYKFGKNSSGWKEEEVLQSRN
Summary of the method: as §1

ETV1 = ETV1 (Homo sapiens, UniProt P50549 1-477)
Summary of the method: as §1

ETV5, sequence (P41161 whole entry): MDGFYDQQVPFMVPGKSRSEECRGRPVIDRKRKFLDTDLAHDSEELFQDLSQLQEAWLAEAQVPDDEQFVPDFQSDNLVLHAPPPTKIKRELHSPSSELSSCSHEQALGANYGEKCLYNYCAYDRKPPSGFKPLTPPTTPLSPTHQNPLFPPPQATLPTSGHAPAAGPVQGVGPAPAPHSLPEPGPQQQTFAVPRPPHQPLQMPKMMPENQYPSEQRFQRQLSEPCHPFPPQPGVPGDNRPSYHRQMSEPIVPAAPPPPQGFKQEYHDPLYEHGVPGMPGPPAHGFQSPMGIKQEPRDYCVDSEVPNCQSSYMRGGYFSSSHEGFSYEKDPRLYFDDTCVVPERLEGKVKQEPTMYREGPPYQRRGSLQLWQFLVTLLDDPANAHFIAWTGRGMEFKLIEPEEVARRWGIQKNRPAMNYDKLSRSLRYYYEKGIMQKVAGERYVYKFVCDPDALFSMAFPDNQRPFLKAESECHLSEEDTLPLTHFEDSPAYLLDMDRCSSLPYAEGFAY
ETV1, sequence (P50549 whole entry): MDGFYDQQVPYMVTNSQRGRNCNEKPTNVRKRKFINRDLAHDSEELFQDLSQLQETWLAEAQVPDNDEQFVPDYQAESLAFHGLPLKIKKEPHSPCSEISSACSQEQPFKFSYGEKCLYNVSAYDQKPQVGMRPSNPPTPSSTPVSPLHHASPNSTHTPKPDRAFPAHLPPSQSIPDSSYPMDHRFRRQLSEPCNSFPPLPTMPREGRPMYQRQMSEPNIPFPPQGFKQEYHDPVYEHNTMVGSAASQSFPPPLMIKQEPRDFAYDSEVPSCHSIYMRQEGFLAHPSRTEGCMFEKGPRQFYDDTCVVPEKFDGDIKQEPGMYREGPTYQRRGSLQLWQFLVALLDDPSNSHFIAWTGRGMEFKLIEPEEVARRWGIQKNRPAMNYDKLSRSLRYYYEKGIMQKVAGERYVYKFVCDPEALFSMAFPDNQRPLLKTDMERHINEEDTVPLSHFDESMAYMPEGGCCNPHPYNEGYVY
ELF1, sequence (P32519 whole entry): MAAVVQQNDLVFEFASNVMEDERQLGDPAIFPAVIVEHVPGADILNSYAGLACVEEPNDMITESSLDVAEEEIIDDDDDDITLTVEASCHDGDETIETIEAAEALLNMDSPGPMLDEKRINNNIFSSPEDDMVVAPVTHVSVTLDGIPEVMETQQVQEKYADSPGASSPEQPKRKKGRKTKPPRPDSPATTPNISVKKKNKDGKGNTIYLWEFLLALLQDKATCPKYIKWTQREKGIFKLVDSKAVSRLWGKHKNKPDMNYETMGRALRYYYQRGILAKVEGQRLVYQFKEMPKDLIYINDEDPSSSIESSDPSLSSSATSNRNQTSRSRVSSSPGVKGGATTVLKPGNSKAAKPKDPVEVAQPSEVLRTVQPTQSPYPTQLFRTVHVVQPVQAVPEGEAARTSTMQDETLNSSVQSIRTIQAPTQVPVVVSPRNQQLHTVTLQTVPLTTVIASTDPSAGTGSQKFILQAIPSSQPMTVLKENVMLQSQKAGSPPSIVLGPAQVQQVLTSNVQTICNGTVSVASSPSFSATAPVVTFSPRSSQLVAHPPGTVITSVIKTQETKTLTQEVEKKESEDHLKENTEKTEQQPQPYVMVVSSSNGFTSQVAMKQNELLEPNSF
ELF4, sequence (Q99607 whole entry): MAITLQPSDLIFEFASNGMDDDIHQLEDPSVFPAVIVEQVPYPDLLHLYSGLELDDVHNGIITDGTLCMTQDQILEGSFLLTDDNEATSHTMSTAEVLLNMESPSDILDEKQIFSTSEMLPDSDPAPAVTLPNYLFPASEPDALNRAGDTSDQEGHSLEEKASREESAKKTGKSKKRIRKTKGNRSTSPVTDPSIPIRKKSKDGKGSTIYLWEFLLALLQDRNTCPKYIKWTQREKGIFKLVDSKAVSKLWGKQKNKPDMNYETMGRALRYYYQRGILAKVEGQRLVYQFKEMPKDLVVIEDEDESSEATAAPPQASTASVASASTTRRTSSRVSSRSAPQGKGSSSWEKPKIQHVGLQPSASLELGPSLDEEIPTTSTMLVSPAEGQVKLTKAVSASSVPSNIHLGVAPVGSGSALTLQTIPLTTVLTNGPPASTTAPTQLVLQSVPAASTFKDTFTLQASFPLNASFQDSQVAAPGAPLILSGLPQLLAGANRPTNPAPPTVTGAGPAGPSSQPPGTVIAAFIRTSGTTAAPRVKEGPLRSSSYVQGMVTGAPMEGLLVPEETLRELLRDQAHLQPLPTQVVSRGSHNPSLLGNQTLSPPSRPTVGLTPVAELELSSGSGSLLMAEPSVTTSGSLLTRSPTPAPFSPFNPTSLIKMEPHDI
SPIB, sequence (Q01892 whole entry): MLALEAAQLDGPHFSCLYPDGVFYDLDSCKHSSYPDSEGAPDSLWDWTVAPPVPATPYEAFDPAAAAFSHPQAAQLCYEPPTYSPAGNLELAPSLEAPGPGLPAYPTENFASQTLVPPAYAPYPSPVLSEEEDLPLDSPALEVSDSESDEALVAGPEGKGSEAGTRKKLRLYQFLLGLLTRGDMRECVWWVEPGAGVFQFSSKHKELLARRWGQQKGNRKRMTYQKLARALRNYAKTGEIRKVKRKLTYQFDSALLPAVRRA

Sequence | binding signal (FLI1) | binding signal (ELK1) | binding signal (GABPA) | binding signal (ERG) | binding signal (ELF1) | binding signal (EHF) | binding signal (SPI1) | binding signal (SPIB) | binding signal (ELK3) | binding signal (FEV) | binding signal (ETV5) | binding signal (SPIC) | binding signal (ELF4) | binding signal (ELK4) | binding signal (ETV2) | binding signal (ELF3) | binding signal (ETV1)
CAAACT | 1.18 fold enrichment (6-mer frequency, TF over GST control) | 1.14 fold enrichment (6-mer frequency, TF over GST control) | 1.21 fold enrichment (6-mer frequency, TF over GST control) | 1.12 fold enrichment (6-mer frequency, TF over GST control) | 1.17 fold enrichment (6-mer frequency, TF over GST control) | 1.15 fold enrichment (6-mer frequency, TF over GST control) | 1.12 fold enrichment (6-mer frequency, TF over GST control) | 1.14 fold enrichment (6-mer frequency, TF over GST control) | 1.23 fold enrichment (6-mer frequency, TF over GST control) | 1.17 fold enrichment (6-mer frequency, TF over GST control) | 1.16 fold enrichment (6-mer frequency, TF over GST control) | 1.14 fold enrichment (6-mer frequency, TF over GST control) | 1.17 fold enrichment (6-mer frequency, TF over GST control) | 1.15 fold enrichment (6-mer frequency, TF over GST control) | 1.21 fold enrichment (6-mer frequency, TF over GST control) | 1.06 fold enrichment (6-mer frequency, TF over GST control) | 1.28 fold enrichment (6-mer frequency, TF over GST control)
AAGTGG | 1.09 fold enrichment (6-mer frequency, TF over GST control) | 1.19 fold enrichment (6-mer frequency, TF over GST control) | 1.22 fold enrichment (6-mer frequency, TF over GST control) | 1.16 fold enrichment (6-mer frequency, TF over GST control) | 1.17 fold enrichment (6-mer frequency, TF over GST control) | 1.24 fold enrichment (6-mer frequency, TF over GST control) | 1.5 fold enrichment (6-mer frequency, TF over GST control) | 1.26 fold enrichment (6-mer frequency, TF over GST control) | 1.33 fold enrichment (6-mer frequency, TF over GST control) | 1.23 fold enrichment (6-mer frequency, TF over GST control) | 1.17 fold enrichment (6-mer frequency, TF over GST control) | 1.43 fold enrichment (6-mer frequency, TF over GST control) | 1.12 fold enrichment (6-mer frequency, TF over GST control) | 1.13 fold enrichment (6-mer frequency, TF over GST control) | 1.02 fold enrichment (6-mer frequency, TF over GST control) | 1.19 fold enrichment (6-mer frequency, TF over GST control) | 1.2 fold enrichment (6-mer frequency, TF over GST control)
